Source: PubChem (National Center for Advancing Translational Sciences (NCATS))
Marburg entry inh: qHTS for inhibitors of binding or entry into cells for Marburg Virus; Marburg virus pseudotyped entry inhibition, cell reporter; Potency, µM (doses to about 37.8 µM), hits mostly inhibitors; hit rate 1.8% among 300,000; calls by dose curve; tested in HEK293 cells
LASV entry inh: qHTS for Inhibitors of binding or entry into cells for Lassa Virus; hit rate 1.2% among 300,000; Lassa virus pseudotype entry inhibition, cell reporter; Potency, µM (series often up to 37.9 µM), actives largely listed as inhibitors; calls by dose curve; tested in HEK293 cells; also: nearly all actives have a fitted effect of over 50% in size
HCV inh: qHTS Assay for Inhibitors of Hepatitis C Virus (HCV) | Huh7.5.1 HCVcc-Cre infection, luciferase reporter, 44 h | Potency, µM (doses to about 41.8 µM), actives largely listed as inhibitors | hit rate 3.4% among 340,000; active = well fitted inhibition curve with a large enough effect; inconclusive = small, poorly fitted or top-dose-only effect, or another doubt; inactive = no such curve, though single readings can be large or run the other way
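HCVcc-Cre virus at an moi near 0.5 was added right after compound to cells cultured 4 h from seeding (1,000 cells/well). Luciferase activity was determined 44 h later, 15 min after substrate addition at RT.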
HCMV inh: qHTS Assay for inhibitors of the human cytomegalovirus (HCMV); HFF cells, HCMV-luciferase reporter, 72 h; stronger effect = lower value; activity change, negative = inhibition, % at 57.5 µM; hit rate 4.5% among 410,000; AID 1259415, 2018; in the data active = activity change below about -60%; inconclusive = no clear call, values can overlap the other calls; inactive = above about -39%
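HFF cells seeded 16 h at 37C, treated with compounds, infected with luciferase-reporter HCMV at MOI 1 PFU/cell; luciferase read at 72 h post infection, normalized to buffer-only and Salinomycin controls.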
FMDV antiviral: High Throughput Screening for Foot and Mouth Disease Virus Antivirals; FMDV antiviral cell-based qHTS; Potency, µM (doses to about 57.9 µM), most hits filed as inhibitors; AID 1159524, 2015; hit rate 1.2% among 410,000; calls by dose curve; tested in HEK293T cells; also: read-out not given here; nearly all actives have a fitted effect of over 45% in size
A number is an active result; n = inactive; u = inconclusive; x = no result given; ! = not confirmed by another sample. This is a sample that favours compounds with a hit; in the whole collection about 7.9% have one here.

SMILES	Marburg entry inh	LASV entry inh	HCV inh	HCMV inh	FMDV antiviral
CC(=O)Nc1ccc(OS(=O)(=O)c2ccc([N+](=O)[O-])cc2)cc1	x	x	n	-62	n
COc1ccc2c3c([nH]c2c1)[C@@H](CO)N(Cc1ccccc1)CC31CN(C(=O)Cc2ccccc2)C1	x	x	x	n	x
CCN(C[C@H]1N[C@@](Cc2ccccc2)(C(=O)OC)[C@H]2C(=O)N(Cc3ccccc3)C(=O)[C@@H]12)C(=O)Nc1ccc(C(F)(F)F)cc1	x	x	13µM	u	n
COc1cc(-c2nc3nc[nH]n3c2Nc2ccc(C(C)C)cc2)ccc1O	n	u	x	-68.1	n
Cc1ccc(OCc2cc(C(=O)N3CCC(Oc4cccnc4)CC3)no2)cc1C	x	x	n	n	n
CC1CCCCN1C(=O)COC(=O)/C=C/c1ccc2ccccc2n1 (configuration not stated)	x	x	n	-84	n
COC(=O)c1cc2n(n1)CCN(Cc1ccccc1F)C2=O	n	n	n	n	n
COc1cc(CNS(=O)(=O)c2ccc3c(c2)CC(C)N3C(=O)C2CCC2)cc(OC)c1OC (configuration not stated)	x	x	10µM	n	u
CCCc1cc(=O)oc2cc(OCC(=O)N3CCN(C(=O)C4COc5ccccc5O4)CC3)ccc12 (configuration not stated)	x	x	u	n	u
O=C(Nc1ccccc1)Nc1ccc(Br)cc1F	n	u	n	n	n
COc1ccc(Cc2noc(CN3CCN(Cc4csc(C)n4)CC3)n2)cc1OC	n	n	n	u	n
Cc1ccc(Nc2cc(C)nc(-n3nc(C)cc3C)n2)cc1	x	u	x	-92	n
CN(C)c1ccc(C(=O)OCC(=O)NC2CCCCCC2)cc1	u	u	u	n	n
CCOc1c(/C=C(\C#N)C(N)=O)c2ccccc2n1CC	u	n	u	-67	u
Cc1cc(C(=O)N2CCN(c3cc(Cl)ccc3C)CC2)c2c(C)nn(-c3ccccc3)c2n1	x	n	x	n	n
Cc1ccc(CN2CCCN(Cc3ccc(Cl)cc3)S2(=O)=O)cc1	n	n	n	n	n
O=C(Nc1nc(-c2ccccc2)cs1)c1ccc2c(=O)n3c(nc2c1)CCCCC3	n	x	2.5µM	-90	16µM
O=C1NC(c2cccc([N+](=O)[O-])c2)Oc2ccccc21 (configuration not stated)	u	n	n	n	n
CN(C)CCC=C1c2ccccc2C=Cc2ccccc21	6.5µM	8.2µM	32µM	n	n
Clc1ccc(-c2noc3ncnc(NCCc4ccccc4)c23)cc1	x	4µM	x	u	n
C#CCCCO/N=C1\C[C@@H](O)[C@@H](O)[C@@H]2[C@@H]3C(=O)N(C(C)(C)C)C(=O)[C@@H]3CC[C@H]12	n	x	x	x	x
Cc1[nH]c2ccccc2c1/C=N/Nc1ccccc1[N+](=O)[O-]	n	u	u	n	n
COc1ccc(C(=O)Nc2ccc(NC(=O)Cc3ccccc3)cn2)cc1	n	n	n	n	n
CC1(C)Cc2ccccc2-c2nnc(SCC(=O)N3CCc4ccccc43)n21	n	n	u	n	n
C=CCN1C(=O)S/C(=C/c2ccc(Sc3nc4ccccc4[nH]3)o2)C1=O	u	20µM	u	-92.3	28.2µM
SMILES	Marburg entry inh	LASV entry inh	HCV inh	HCMV inh	FMDV antiviral
COc1ccccc1C(c1nnnn1Cc1ccccc1)N1CCN(c2nc3ccccc3s2)CC1 (configuration not stated)	u	u	13µM	n	n
CSc1ncccc1C(=O)OCC(=O)N1CC2(C)CC1CC(C)(C)C2 (configuration not stated)	u	n	n	u	n
COc1ccc(NC(=O)COc2cccc3c2OC(C)(C)C3)cc1OC	x	x	6.3µM	u	22µM
CCOc1ccc(NC(=O)C(NS(=O)(=O)c2ccc3c(c2)CCN3C(C)=O)C(C)C)cc1 (configuration not stated)	n	n	x	n	n
CCOC(=O)c1cc(S(=O)(=O)N2CCN(c3ccc(C)cc3C)CC2)[nH]n1	x	n	x	n	n
CC(C)(C)NC(=O)c1cccc(NC(=O)c2ccco2)c1	n	n	n	n	n
C=CC[n+]1c(-c2ccc(OC)cc2)csc1NNC(=O)Nc1ccccc1	n	u	11.2µM	u	x
CCOc1ccc(N(CC(=O)NC2CCCC2)S(=O)(=O)c2ccccc2)cc1	n	n	n	-64	n
O=S(=O)(Nc1ccccn1)c1ccc(Cl)c2ccccc12	n	n	n	n	n
O=C(Cn1c(=O)oc2cc(S(=O)(=O)N3CCCC3)ccc21)NCc1ccc(F)cc1	n	n	n	-69.8!	n
CCNC(=S)NNC(=O)c1cc(-c2ccc(OCC)cc2)nc2ccccc12	u	1.2µM	n	n	13µM
CC(=O)c1cccc(-c2ccc3c(c2)C(C)(Cc2ccccc2C#N)C(=O)N3)c1 (configuration not stated)	x	x	x	-66	n
COc1ccc2[nH]c(=O)c(CN(Cc3cccs3)C(=S)Nc3cccc(C)c3)cc2c1	4.5µM	u	u	-66	n
CC(C)OCCCNC(=O)Cn1ccc2cc(S(=O)(=O)N3CCCCC3)ccc21	n	n	n	n	n
Cc1cccc(C)c1N=CN1c2ccccc2-n2cccc2C1c1ccccc1 (configuration not stated)	x	x	x	n	x
CCc1ccc2c(Cl)c(C(=O)N/N=C/c3c[nH]c4ccccc34)sc2c1	u	10µM	u	n	n
COc1ccc(NC(=O)CN(C)C(=O)/C=C/c2ccc(S(=O)(=O)N3CCCCCC3)cc2)cc1	u	n	u	-77	n
COC(=O)C1=C(C(=O)OC)[C@@H]2N(Cc3ccccc3)c3ccccc3[C@@]23C[C@@H](C(=O)OC)N(C(=O)NCCBr)C3=N1	n	x	x	x	x
CC(C)c1ccc(OCC(=O)Nc2ccc(S(=O)(=O)Nc3ncccn3)cc2)cc1	x	n	x	n	n
OCC1OC(n2cnc3c(NCc4ccccc4O)ncnc32)C(O)C1O (configuration not stated)	u	2.2µM	n	-100	n
O=c1c(O)c(-c2cc(O)c(O)c(O)c2)oc2cc(O)cc(O)c12	22.3µM	u	n	u	n
COc1ccc(CCNS(=O)(=O)c2ccc3c(c2)CC(C)N3C(=O)C2CCC2)cc1OC (configuration not stated)	x	n	x	n	n
Cc1ccc(CCNC(=O)c2cc3cc(S(=O)(=O)N4CCCCC4)ccc3n2C)cc1	x	u	x	n	u
C[C@@H](ON=C1[C@H]2CCn3c(=O)n(-c4ccccc4)c(=O)n3[C@@H]2[C@H](O)[C@@H]2O[C@H]12)c1cn([C@H](CO)Cc2ccccc2)nn1	n	u	x	x	x
CCn1c(=O)n(CC)c2cc(N3CCCC3)c(NC(=O)c3ccc(C)c([N+](=O)[O-])c3)cc21	n	u	7.9µM	n	n
COC(=O)c1ccc(OCC2c3cc(OC)c(OC)cc3CCN2C(=O)c2ccco2)cc1 (configuration not stated)	u	4.11µM	u	n	u
COc1cccc(/C=C/C(=O)c2ccc(NS(=O)(=O)c3ccc(C)cc3)cc2)c1	u	u	u	-70	n
Cc1nc(C)c(C(=O)NCc2nc(-c3cccc(NC(=O)c4ccccn4)c3)oc2C)s1	x	x	x	x	n
O=C(Nc1ccccn1)c1ccc(Cl)c(S(=O)(=O)N2CCc3ccccc32)c1	x	x	u	-92.5	25.1µM
COC(=O)C1=C(C)NC2=C(C(=O)c3ccccc32)C1c1cccc(OC)c1 (configuration not stated)	x	x	u	n	n
